In PubChem BioAssay (EPA / NIEHS) one finds AC50 and outcome data, which are given here for 18 compounds.

Common to all, as to settings: mRNA level, 48 h; actives raise or lower the signal
Read-out in experiment [1]: growth arrest and DNA damage 45 (GADD45B), GADD45B (gene 4616)
Briefly: LTEA_HepaRG_GADD45B: Life Technologies and Expression Analysis (LTEA) Assay for growth arrest and DNA damage 45 (GADD45B) using HepaRG (AID 2283461). The procedure, abridged:
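Transcript level quantified by Fluidigm TaqMan qRT-PCR with three housekeeping genes for normalization, analyzed for up- or down-regulation against 0.5% DMSO. HepaRG cultures dosed 48 h at eight half-log concentrations up to 100 uM, duplicates.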

Read-out in experiment [2]: ABC Transporter (ABCC3), ABCC3 (gene 8714)
Briefly: LTEA_HepaRG_ABCC3: Life Technologies and Expression Analysis (LTEA) Assay for ABC Transporter (ABCC3) using HepaRG (AID 2283462). A digest of the protocol: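 Transcript level by TaqMan qRT-PCR, normalised to three housekeeping genes, fitted in both directions relative to vehicle. Chemicals tested in duplicate at eight half-log concentrations up to 100 uM for 48 h on HepaRG cells (0.5% DMSO).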

Read-out in experiment [3]: ABC Transporter (ABCB11), ABCB11 (gene 8647)
Briefly: LTEA_HepaRG_ABCB11: Life Technologies and Expression Analysis (LTEA) Assay for ABC Transporter (ABCB11) using HepaRG (AID 2283463). A digest of the protocol:
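Differentiated human HepaRG cells in serum-free induction medium, dosed in duplicate for 48 h. Eight-point half-log series from 100 uM in 0.5% DMSO; ABCB11 mRNA by qRT-PCR, normalized to ACTB, GAPDH, POLR2A, fitted bidirectionally versus DMSO.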

Read-out in experiment [4]: ABC Transporter (ABCC2), ABCC2 (gene 1244)
Briefly: LTEA_HepaRG_ABCC2: Life Technologies and Expression Analysis (LTEA) Assay for ABC Transporter (ABCC2) using HepaRG (AID 2283464). The procedure, abridged:
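Endpoint is ABCC2 transcript level from qRT-PCR, normalized to three housekeeping genes and fitted bidirectionally relative to DMSO. Human HepaRG cells received test chemical for 48 h at up to 100 uM (8 points, half-log steps, 0.5% DMSO), duplicate wells.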

Read-out in experiment [5]: Broad substrate specificity ATP-binding cassette transporter ABCG2 (Homo sapiens) (UniProt Q9UNQ0)
Briefly: LTEA_HepaRG_ABCG2: Life Technologies and Expression Analysis (LTEA) Assay for ABC Transporter (ABCG2) using HepaRG (AID 2283465). The procedure, abridged: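 Differentiated HepaRG cells were exposed for 48 h in serum-free induction medium to 8 half-log concentrations, top 100 uM, in 0.5% DMSO. ABCG2 mRNA was measured by qRT-PCR, normalized to ACTB, GAPDH and POLR2A, with bidirectional fitting versus DMSO.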

Read-out in experiment [6]: Peroxisomal acyl-coenzyme A oxidase 1 (ACOX1) gene, ACOX1 (gene 51)
Briefly: LTEA_HepaRG_ACOX1: Life Technologies and Expression Analysis (LTEA) Assay for Peroxisomal acyl-coenzyme A oxidase 1 (ACOX1) gene using HepaRG (AID 2283467). The procedure, abridged:
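HepaRG cells, plated 48 h then switched to serum-free induction medium, were exposed in duplicate for 48 h to 8-point half-log concentrations up to 100 uM in 0.5% DMSO. ACOX1 mRNA was measured by qRT-PCR, normalized to ACTB/GAPDH/POLR2A, and fitted bidirectionally versus DMSO.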

Read-out in experiment [7]: Alkaline Phosphatase, Placental (ALPP) gene, ALPP (gene 250)
Briefly: LTEA_HepaRG_ALPP: Life Technologies and Expression Analysis (LTEA) Assay for Alkaline Phosphatase, Placental (ALPP) gene using HepaRG (AID 2283468). The procedure, abridged: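 ALPP transcript level, measured by qRT-PCR and normalized to three housekeeping genes (ACTB, GAPDH, POLR2A), after 48 h dosing of differentiated HepaRG in serum-free induction medium. Top concentration 100 uM with half-log dilutions (8 points, 0.5% DMSO, duplicates); bidirectional fitting relative to DMSO.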

Read-out in experiment [8]: Bcl-2 (BAD) gene, BAD (gene 572)
Briefly: LTEA_HepaRG_BAD: Life Technologies and Expression Analysis (LTEA) Assay for Bcl-2 (BAD) gene using HepaRG (AID 2283469). A digest of the protocol: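 Differentiated HepaRG cells were exposed in duplicate in 0.5% DMSO for 48 h to eight-point half-log concentrations up to 100 uM. BAD mRNA was measured by Fluidigm TaqMan qRT-PCR, normalized to ACTB, GAPDH and POLR2A, and fitted bidirectionally against DMSO.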

Read-out in experiment [9]: Bcl-2 (BAX) gene, BAX (gene 581)
Briefly: LTEA_HepaRG_BAX: Life Technologies and Expression Analysis (LTEA) Assay for Bcl-2 (BAX) gene using HepaRG (AID 2283470). A digest of the protocol: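 Concentration-response endpoint fitted in both directions relative to 0.5% DMSO vehicle. Human HepaRG cultures receive test chemicals for 48 h at up to 100 uM; BAX mRNA is quantified by qRT-PCR against housekeeping genes.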

Read-out in experiment [10]: ATP-citrate lyase (ACLY), ACLY (gene 47)
Briefly: LTEA_HepaRG_ACLY: Life Technologies and Expression Analysis (LTEA) Assay for ATP-citrate lyase (ACLY) using HepaRG (AID 2283466). A digest of the protocol: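 Differentiated HepaRG cells exposed 48 h in serum-free induction medium to eight half-log concentrations up to 100 uM in 0.5% DMSO, duplicates. Transcript measured by Fluidigm TaqMan qRT-PCR, normalized to ACTB, GAPDH, POLR2A; bidirectional fit versus DMSO.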

Several values for one entry are separate records, joined by “and”; a condition that tells them apart may be missing. Equal values may be shown once. The source holds several records for some structures; these can differ, active in one and inactive in another. Activity calls are given as the source filed them. The calls were made as follows: active = hit-call score of the fitted dose curve at least 0.9, where 1 is the maximum; inactive = score below 0.9.

Chain of Broad substrate specificity ATP-binding cassette transporter ABCG2 (Homo sapiens) (Q9UNQ0 whole entry, looked up): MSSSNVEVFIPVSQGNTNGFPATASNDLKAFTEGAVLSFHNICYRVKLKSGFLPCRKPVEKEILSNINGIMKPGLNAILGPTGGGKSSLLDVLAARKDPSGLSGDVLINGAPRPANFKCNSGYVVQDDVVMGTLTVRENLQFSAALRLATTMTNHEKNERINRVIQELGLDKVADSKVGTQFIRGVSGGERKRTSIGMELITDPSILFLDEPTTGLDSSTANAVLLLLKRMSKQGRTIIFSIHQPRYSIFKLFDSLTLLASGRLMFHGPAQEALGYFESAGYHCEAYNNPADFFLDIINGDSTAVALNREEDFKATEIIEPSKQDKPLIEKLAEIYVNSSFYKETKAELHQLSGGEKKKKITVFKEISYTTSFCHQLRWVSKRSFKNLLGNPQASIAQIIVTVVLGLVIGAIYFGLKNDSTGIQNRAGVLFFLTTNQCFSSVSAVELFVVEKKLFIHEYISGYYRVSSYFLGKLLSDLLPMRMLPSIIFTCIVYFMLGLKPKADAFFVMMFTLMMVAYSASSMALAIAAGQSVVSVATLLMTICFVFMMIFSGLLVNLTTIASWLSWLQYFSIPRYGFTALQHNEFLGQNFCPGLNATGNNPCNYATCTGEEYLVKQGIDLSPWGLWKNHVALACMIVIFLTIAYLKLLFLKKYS

As a reminder, the AC50 is the concentration giving half of the maximal activity seen. On to `N#Cc1nn(-c2c(Cl)cc(C(F)(F)F)cc2Cl)c(N)c1S(=O)C(F)(F)F` (centres undefined), for which the AC50 in experiment [1] was 90.7 µM (active); in experiment [3], 27.8 µM (active); in experiment [5], 23.5 µM (active); in experiment [6] it was 50.2 µM (active); in [7] it was 11.5 µM (active); in experiment [9], 32.6 µM (active). The compound was classed as inactive in experiment [2], in [4] and in experiment [8].

As for `CCc1nn(C)c(C(=O)NCc2ccc(C(C)(C)C)cc2)c1Cl`, the compound was classed as inactive in [1] and in experiment [8]. In addition, the AC50 in [2] is 0.296 µM (active); in experiment [4], 14.3 µM (active); in [5], 0.361 µM (active); in experiment [10], 0.502 µM (active); in experiment [6] it was 0.369 µM (active); in experiment [7], 0.688 µM (active). The AC50 in experiment [9] was 18 µM (active).

Consider `CCCN(CCC)c1c([N+](=O)[O-])cc(S(N)(=O)=O)cc1[N+](=O)[O-]`, for which the concentration at half-maximal activity (AC50) in experiment [1] was 93.5 µM (active) and 93.2 µM (active); in experiment [2], 93.6 µM (active) and 74.3 µM (active) and 90.4 µM (active); in experiment [4] it was 92.1 µM (active) and 82.3 µM (active) and 84.7 µM (active); in experiment [5], 15.8 µM (active); in experiment [6] it was 77.5 µM (active); in experiment [8], 74.1 µM (active). Further, the call in experiment [1], in experiment [5], in [6], in experiment [7], in [8] and in experiment [9] was inactive.

In the case of `N#CC(CCc1ccc(Cl)cc1)(Cn1cncn1)c1ccccc1` (centres undefined), the call in experiment [1] and in experiment [8] was inactive. The AC50 was 12.5 µM (active) in experiment [2]; 72.3 µM (active) in [3]; 50 µM (active) in experiment [4]; 50 µM (active) in experiment [5]; 34.3 µM (active) in experiment [6]; 21.9 µM (active) in [7]. Further, in experiment [9], the AC50 was 68 µM (active).

As for `COC(=O)C(C)Oc1ccc(Oc2ccc(Cl)cc2Cl)cc1` (centres undefined), the result in experiment [1], in experiment [2], in [4], in experiment [5], in [10] and in experiment [7] was inactive. Besides, the result in [8] and in experiment [9] was inactive. Also, the AC50 in experiment [3] was 45.7 µM (active); in [6], 21.7 µM (active).

Regarding `Oc1ccccc1-c1ccccc1`, the call in [1], in [2], in [4], in [5], in experiment [10] and in experiment [6] was inactive. In addition, the call in [7], in experiment [8] and in experiment [9] was inactive.

For the compound `CCCCNC(=O)n1c(NC(=O)OC)nc2ccccc21`, the call in [1], in experiment [2], in experiment [4], in [5], in [10] and in experiment [6] was inactive. Besides, the outcome in experiment [7], in [8] and in experiment [9] was inactive.

Consider `O=C(O)c1nc(Cl)ccc1Cl`, for which the compound was classed as inactive in experiment [1], in experiment [2], in [4], in experiment [5], in [6] and in [7]. The compound was classed as inactive in experiment [8] and in experiment [9]. The concentration at half-maximal activity (AC50) in [7] is 27.3 µM (active).

Turning to `CNC(=O)ON=CC(C)(C)SC`, the compound was classed as inactive in [1], in experiment [2], in experiment [3], in [4], in experiment [5] and in experiment [6]. Further, the compound was classed as inactive in experiment [7], in experiment [8] and in experiment [9].

For the compound `N#Cc1cc(Br)c(O)c(Br)c1`, the concentration at half-maximal activity (AC50) in experiment [1] is 27.1 µM (active); in experiment [2], 9.48 µM (active); in [3] it was 19.9 µM (active); in [4], 14 µM (active); in experiment [5], 10.2 µM (active); in [6], 11.1 µM (active). In addition, in [7], the AC50 was 8.91 µM (active). Besides, the outcome in experiment [8] and in experiment [9] was inactive.

Turning to `CCON=C(CC)C1=C(O)CC(c2c(C)cc(C)cc2C)CC1=O` (centres undefined), the outcome in experiment [1], in [2], in [3], in experiment [10], in experiment [6] and in [7] was inactive. The compound was classed as inactive in experiment [8] and in experiment [9]. The AC50 in experiment [4] was 50 µM (active).

Turning to `CO/C=C(/C(=O)OC)c1ccccc1Oc1cc(Oc2ccccc2C#N)ncn1`, the AC50 is 94.1 µM (active) and 82.7 µM (active) and 84.7 µM (active) in experiment [1]; 22.1 µM (active) and 26.1 µM (active) in experiment [2]; 86.9 µM (active) and 83.9 µM (active) in experiment [4]; 32 µM (active) and 25.5 µM (active) and 12.6 µM (active) in [5]; 50 µM (active) and 63.3 µM (active) in [6]; 41.4 µM (active) and 50 µM (active) and 34 µM (active) in experiment [7]. In addition, the AC50 in experiment [9] was 77.2 µM (active) and 69 µM (active) and 72.1 µM (active). For the same compound, the call in [2], in experiment [4], in experiment [10] and in experiment [8] was inactive.

As to `C=CC1(C)OC(=O)N(c2cc(Cl)cc(Cl)c2)C1=O` (centres undefined), the outcome in experiment [1], in [2], in experiment [4], in experiment [10], in experiment [6] and in experiment [7] was inactive. The compound was classed as inactive in experiment [8] and in experiment [9]. The AC50 in [5] was 11.1 µM (active).

Consider `CC1COC(Cn2cncn2)(c2ccc(Oc3ccc(Cl)cc3)cc2Cl)O1` (centres undefined), for which the half-maximal activity concentration (AC50) is 9.92 µM (active) in [1]; 34.4 µM (active) in [4]; 12.6 µM (active) in [5]; 86.7 µM (active) in experiment [10]; 50 µM (active) in [6]; 10.9 µM (active) in experiment [7]. Besides, the half-maximal activity concentration (AC50) in experiment [9] is 13 µM (active). In addition, the result in experiment [2] and in experiment [8] was inactive.

For `Cc1cc(Cl)ccc1OCC(=O)O`, the result in experiment [1], in experiment [2], in experiment [4], in [5], in [7] and in experiment [8] was inactive. Moreover, in [9], the call was inactive. Besides, the concentration at half-maximal activity (AC50) was 50 µM (active) in experiment [3] and 34.3 µM (active) in [6].

For the compound `C=CCC1=C(C)C(OC(=O)C2C(C=C(C)C)C2(C)C)CC1=O` (centres undefined), the compound was classed as inactive in [1], in experiment [2], in [4], in experiment [10], in experiment [6] and in experiment [7]. The call in experiment [8] and in experiment [9] was inactive. Moreover, the concentration at half-maximal activity (AC50) is 50 µM (active) and 79.2 µM (active) in experiment [5]; 90.9 µM (active) in experiment [6]; 92.4 µM (active) and 71.1 µM (active) in experiment [7].

With `CCNc1nc(Cl)nc(NCC)n1`, the call in experiment [1], in [2], in experiment [4], in experiment [5], in experiment [6] and in experiment [7] was inactive. For the same compound, the compound was called inactive in experiment [8] and in experiment [9].

Take `COC(=O)C=C(C)OP(=O)(OC)OC`: the result in experiment [1], in experiment [2], in [4], in [5], in experiment [10] and in experiment [6] was inactive. The call in experiment [7], in experiment [8] and in experiment [9] was inactive.
